Consider 9 compounds from PubChem BioAssay (NCI).

The panel holds about 83,000 compounds, 20% with a hit somewhere; the sample as a whole holds those more often.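 Interpretation: 100, growth as untreated; towards 0, rising growth inhibition; 0, no net growth; 0 to -100, cell death. Compounds scoring below 10 were considered active.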 A number with no mark means an inactive call. Activity calls are given as the source filed them.

What all share (assay): NCI-60 one-dose screen, 48 h (100 = growth as untreated, 0 = no growth, -100 = all killed)
Holding throughout (conditions): 10 µM

The subject of experiment [1] is SR leukemia.
Experiment [2] concerns RPMI-8226 leukemia.
Experiment [3] concerns OVCAR-8 ovarian.
In experiment [4] the test system is OVCAR-5 ovarian.
In experiment [5] the test system is OVCAR-4 ovarian.
Experiment [6] deals with SK-OV-3 ovarian.
The subject of experiment [7] is IGROV1 ovarian.
Experiment [8] has as its system OVCAR-3 ovarian.
For experiment [9], the system named is HS 578T breast.
The test system of experiment [10] is NCI/ADR-RES ovarian.
Experiment [11] has as its system T-47D breast.
Experiment [12] has as its system BT-549 breast.
Experiment [13] deals with MDA-MB-435 melanoma.
Experiment [14] deals with SW-620 colon.
In experiment [15] the test system is MCF7 breast.
Experiment [16] concerns HCT-116 colon.
In experiment [17] the test system is HCC-2998 colon.
The test system of experiment [18] is KM12 colon.

Consider `CCCCCCCCCCCCc1ccc(C(=O)/C=C/C(=O)O)cc1`, for which the growth in experiment [1] is -28.1% (active); in [2] it was 6.04% (active); in experiment [3] it was 67.1%; in experiment [4] it was 94.1%; in experiment [5], 70.9%; in experiment [6], 98.6%. Further, the growth in experiment [7] is 72.7%; in [8] it was 47%; in [9], 93.7%; in [10], 100%; in [11], 11.6%; in [12], 45%. The growth in [13] was 109%; in [14], -23.1% (active); in experiment [15], -5.2% (active); in experiment [16], -61.3% (active); in experiment [17] it was 76.2%; in [18], 97.7%.

Consider `O=C(Nc1cccc([N+](=O)[O-])c1)NN1CCCCCC1`, for which the growth in [1] was 108%; in experiment [2], 60.5%; in experiment [3], 99.2%; in experiment [4], 105%; in experiment [5], 98.1%; in experiment [6], 114%. Further, the growth in experiment [7] is 109%; in experiment [8] it was 87.4%; in experiment [9] it was 97.2%; in [10] it was 91.4%; in experiment [11], 81.7%; in experiment [12] it was 107%. The growth was 102% in [13]; 95.9% in [14]; 100% in [15]; 94.3% in [16]; 94.8% in experiment [17]; 98.7% in [18].

For the compound `COc1ccc(-c2nc(SCC(=O)c3ccc(Br)cc3)[nH]c(=O)c2C#N)cc1`, the growth in experiment [1] was 94.5%; in experiment [2], 104%; in experiment [3], 106%; in [4], 102%; in [5] it was 120%; in experiment [6], 113%. The growth in experiment [7] is 112%; in experiment [8], 99.3%; in [9], 96.4%; in experiment [10], 110%; in experiment [11], 93.9%; in experiment [12] it was 94.2%. For the same compound, the growth was 100% in experiment [13]; 106% in experiment [14]; 100% in [15]; 97.4% in experiment [16]; 104% in experiment [17]; 96.9% in experiment [18].

`COc1ccc(-c2[nH]ncc2-c2cc(OC)c(OC)c(OC)c2)cc1`: the growth in experiment [1] is 0.125% (active); in experiment [2] it was 0.214% (active); in experiment [3], 9.19% (active); in experiment [4], 20.7%; in experiment [5], 26.8%; in [6] it was -0.205% (active). In addition, the growth in [7] is 28.8%; in experiment [8] it was -17.5% (active); in [9] it was 16.1%; in experiment [10], 14.5%; in experiment [11] it was 58.1%; in experiment [12], -6.65% (active). Moreover, the growth in experiment [13] was -48% (active); in experiment [14] it was 23.6%; in experiment [15], 6.61% (active); in [16], 2.61% (active); in experiment [17] it was -3.98% (active); in [18], -8.7% (active).

In the case of `Clc1cc(Cl)c(OCCCCCCN2CCNCC2)c(Cl)c1`, the growth in experiment [1] is -13.9% (active); in experiment [2], -24.9% (active); in experiment [3], 76%; in experiment [4], 71%; in [5], 86.9%; in experiment [6], 98%. Further, the growth is 46.6% in [7]; 45.7% in experiment [8]; 55.3% in experiment [9]; 75.8% in experiment [10]; 39.8% in experiment [11]; 70.4% in [12]. Further, the growth is 10.5% in experiment [13]; -44% (active) in experiment [14]; -24.5% (active) in experiment [15]; 12% in [16]; -34% (active) in experiment [17]; 21.3% in [18].

Consider `COc1ccc(-c2cc(/C=C/C(=O)c3ccc(N)cc3)[nH]n2)cc1OC`, for which the growth was 10.3% in [1]; -12.6% (active) in experiment [2]; 15.2% in experiment [3]; 45% in [4]; 24.4% in [5]; 39% in [6]. Further, the growth in experiment [7] is 29.1%; in experiment [8] it was 5.89% (active); in experiment [9] it was 1.16% (active); in [10], 78.6%; in [11], 50.3%; in experiment [12] it was 55.4%. The growth was 46.8% in experiment [13]; 10.2% in experiment [14]; 14.9% in [15]; 17.4% in [16]; 38.8% in experiment [17]; 5.98% (active) in [18].

Consider `N#CN1CC[C@H](C(=O)Nc2ncc(-c3ccccc3)s2)C1`, for which the growth is 0.907% (active) in [1]; 3.84% (active) in experiment [2]; 2.85% (active) in [3]; 1.27% (active) in experiment [4]; -6.05% (active) in experiment [5]; 5.15% (active) in experiment [6]. For the same compound, the growth in experiment [7] is 11%; in [8] it was -32.5% (active); in experiment [9] it was -7.39% (active); in [10], 4.61% (active); in experiment [11], -44% (active); in experiment [12], -5.31% (active). The growth in [13] is 0.958% (active); in [14] it was 5.19% (active); in [15], 3.54% (active); in [16] it was -3.16% (active); in experiment [17], -11.1% (active); in experiment [18], -6.3% (active).

In the case of `CCCCC(=O)N(c1ccc(Nc2c3ccccc3nc3cc([N+](=O)[O-])ccc23)cc1)S(C)(=O)=O`, the growth was 5.36% (active) in experiment [1]; 35% in experiment [2]; 71.7% in [3]; 96.9% in [4]; 81% in experiment [5]; 80% in [6]. The growth in experiment [7] was 48.7%; in experiment [8], 88.3%; in experiment [9], 88.3%; in experiment [10], 101%; in experiment [11], 15.1%; in experiment [12] it was 86.3%. Besides, the growth in experiment [13] was 96.8%; in [14], 71.5%; in experiment [15], 17.2%; in experiment [16], 63.4%; in [17], 86.1%; in experiment [18] it was 38.4%.

On to `Cc1nc(N)sc1Sc1nc2ccc(Cl)cc2c(=O)n1-c1ccc(Oc2ccccc2)cc1`, for which the growth in [1] is -44.8% (active); in experiment [2] it was 68.1%; in experiment [3] it was 75.2%; in experiment [4], 87.9%; in experiment [5], 40.9%; in experiment [6], 104%. The growth in experiment [7] is 101%; in [8], 91.3%; in experiment [9] it was 81.9%; in experiment [10], 69.9%; in [11] it was 75.5%; in experiment [12], 63.2%. In addition, the growth in experiment [13] is 88.1%; in [14], 66.1%; in experiment [15] it was 87.4%; in experiment [16], 33.3%; in experiment [17], 74.1%; in experiment [18] it was 79.8%.
